The supplement of paper PMC6555819

What was measured:
Experiment in all cases: PBM binding z-score (relative to random genomic background probes); higher = stronger binding; sequences stand for … in GC…GCGATTGACAGCGTAGAATGAAGG
[1] = tested on: PPARg:RXRa DBDmut IVT, anti-RXR (DBD mutation: RXRa K156A/R161A, NR concentration 270 nM, RXRa partner concentration 90 nM)
Procedure, shortened: (§1)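 Scanned fluorescence from custom Agilent 4×180K protein-binding microarrays was regression-normalized. Binding z-scores use random background probes as reference. Ligand-free nuclear receptor dimers were incubated on the arrays for 1 h and detected with antibodies against each partner (one per run).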

[2] = tested on: PPARg:RXRa IVT, anti-PPARg (NR concentration 270 nM, RXRa partner concentration 90 nM)
Procedure, shortened: as §1

[3] = tested on: PPARg homodimer (NR concentration 180 nM)
Procedure, shortened: as §1

[4] = tested on: PXR:RXRa (NR concentration 270 nM, RXRa partner concentration 90 nM)
Procedure, shortened: as §1

[5] = tested on: PXR homodimer (NR concentration 270 nM)
Procedure, shortened: as §1

[6] = tested on: RARa homodimer (NR concentration 270 nM)
Procedure, shortened: as §1

[7] = tested on: RARb:RXRa (NR concentration 270 nM, RXRa partner concentration 90 nM)
Procedure, shortened: as §1

[8] = tested on: RARb homodimer (NR concentration 270 nM)
Procedure, shortened: as §1

[9] = tested on: RARg:RXRa (NR concentration 270 nM, RXRa partner concentration 90 nM)
Procedure, shortened: as §1

[10] = tested on: RARg homodimer (NR concentration 270 nM)
Procedure, shortened: as §1

[11] = tested on: RXRa DBDmut IVT, anti-RXR (DBD mutation: RXRa K156A/R161A, NR concentration 90 nM)
Procedure, shortened: as §1

[12] = tested on: RXRa homodimer (NR concentration 180 nM)
Procedure, shortened: as §1

[13] = tested on: THRa:RXRa (NR concentration 90 nM, RXRa partner concentration 90 nM)
Procedure, shortened: as §1

[14] = tested on: THRa homodimer (NR concentration 90 nM)
Procedure, shortened: as §1

[15] = tested on: VDR homodimer (NR concentration 270 nM)
Procedure, shortened: as §1

[16] = tested on: RARa:RXR (NR concentration 270 nM, RXRa partner concentration 90 nM)
Procedure, shortened: as §1

[17] = tested on: VDR:RXRa (NR concentration 270 nM, RXRa partner concentration 90 nM)
Procedure, shortened: as §1

| Sequence | PBM binding z-score [1] | PBM binding z-score [2] | PBM binding z-score [3] | PBM binding z-score [4] | PBM binding z-score [5] | PBM binding z-score [6] | PBM binding z-score [7] | PBM binding z-score [8] | PBM binding z-score [9] | PBM binding z-score [10] | PBM binding z-score [11] | PBM binding z-score [12] | PBM binding z-score [13] | PBM binding z-score [14] | PBM binding z-score [15] | PBM binding z-score [16] | PBM binding z-score [17] |
| --- | --- | --- | --- | --- | --- | --- | --- | --- | --- | --- | --- | --- | --- | --- | --- | --- | --- |
| CCGCGTAGGTTACGAGGGGGCATTCAGTGCGAAT | 1.02 | 2.43 | 1.12 | 4.76 | 4.05 | -0.311 | 2.14 | 2.04 | 3.34 | 2.15 | 1.51 | 2.28 | 3.95 | 0.24 | 2.58 | – | – |
| CCGAGTAGGTTCCGAGGGGGCATTCAGTGCGAAT | 1.28 | 2.13 | 1.1 | – | 6.61 | 0.637 | 1.3 | 1.62 | 1.66 | 1.02 | 1.42 | 1.12 | 2.38 | 1.1 | 3.91 | 2.14 | – |
| TCGAGTAGGATACGGGGGCATTCAGGGATGAAGA | 1.6 | 3.19 | 0.663 | 2.12 | 0.916 | 0.237 | 1.25 | 1.19 | 1.52 | 0.916 | 1.24 | 1.29 | 3.47 | 0.629 | 2.79 | 2.17 | – |
| CCGAGTAGGTTACGAGGGGGAATTCAGTGCGAAT | 4.48 | 4.06 | 0.811 | 1.55 | 0.309 | 0.123 | 1.26 | 0.662 | 1.53 | 1.1 | 0.572 | 1.09 | 1.79 | 0.0868 | 0.419 | 1.23 | – |
| TCGAGTAGGTTACGGCGGCATTCAGGGATGAAGA | 3.16 | 2.85 | -0.171 | -0.0606 | -0.885 | -1.2 | 0.794 | 0.0882 | 0.396 | 0.134 | -0.00856 | 0.642 | – | -0.386 | -0.475 | 0.128 | – |
| TCGAGTGGGTTACGGGGGCATTCAGGGATGAAGA | 4.62 | 6.37 | 1.92 | 3.59 | 2.12 | 1.12 | 2.46 | 2.26 | – | 2.35 | 2.33 | 2.74 | 4.08 | 2.2 | 3.66 | 3.12 | 4.27 |
| CCGAGTAGGTTACGAGGAGGCATTCAGTGCGAAT | 4.34 | 3.39 | -0.438 | 0.196 | -0.429 | -0.663 | 0.685 | -0.00242 | 0.333 | 0.522 | 0.082 | 0.427 | – | -0.82 | -0.434 | 0.244 | – |
| CTATGTTGGTTAAGGGGGTCATTCAGTTTGAAAG | 3.11 | 5.29 | 4.17 | 5.75 | 10.8 | 4.36 | 3.51 | 3.86 | 4.63 | 3.46 | 2.63 | 5.18 | 3.75 | 3.17 | 6.63 | 5.62 | – |
| CTATGTAGGTTAACGGGGTCATTCAGTTTGAAAG | 7.65 | 7.78 | 2.41 | – | 12.2 | 0.661 | 3.57 | 4.24 | 5.11 | 3.74 | 3.05 | 6.78 | 4.44 | 2.55 | 7.5 | 6.06 | – |
| CTATGTAGGTTAATGGGGTCATTCAGTTTGAAAG | 7.34 | 7.83 | 3.7 | – | 13.3 | 1.57 | 3.3 | 3.6 | 4.72 | 3.17 | 3.07 | 6.2 | 4.28 | 3.09 | 7.21 | 6.66 | – |
| TCGCGTAGGTTACGGGGGCATTCAGGGATGAAGA | 2.78 | 4.58 | 1.25 | 3.16 | 1.49 | 0.315 | 2.72 | 2.37 | 3.63 | 2.87 | 1.99 | 3.08 | 3.93 | 1.5 | 2.44 | 3.42 | – |
| TCGAGTAGGTTACGGGGGCATCCAGGGATGAAGA | 5.07 | 5.83 | 2.37 | – | 1.02 | 0.18 | 2.46 | 2.2 | 3.36 | 2.37 | 1.27 | 2.88 | 3.66 | 1.12 | 2.47 | 3.31 | – |
| TCGAGTAGGTTACGGGTGCATTCAGGGATGAAGA | 2.9 | 3.34 | 0.289 | 1.62 | 0.692 | -0.909 | 0.994 | 0.631 | 0.869 | 0.463 | 0.951 | 1.29 | 2.22 | -0.191 | 2.69 | 1.33 | – |
| CTATGTAGGTAAAGGGGGTCATTCAGTTTGAAAG | 6.89 | 7.06 | 3.59 | 5.82 | 10.7 | 1.83 | – | 3.55 | 4.43 | 2.93 | 2.5 | 5.6 | 3.66 | 1.73 | 6.01 | 6.13 | – |
| TCAAGTAGGTTACGGGGGCATTCAGGGATGAAGA | 6.98 | 7.48 | 3.45 | 3.45 | 2.97 | 1.26 | – | 2.65 | 3.75 | 3.05 | 2.81 | 3.19 | 3.8 | 2.1 | 4.17 | 3.18 | 4.11 |
